In the supplement of paper PMC10849652:
Of roughly 8,800 targets only a part is listed; those with a hit were picked by preference. About 0.5% of all pairs of compound and target were hits. A number with no mark means an inactive call.

What was measured:
Test in all cases: log2 fold change, soluble protein after heating vs DMSO (PISA); higher = thermal stabilisation; K562 lysate, 10 uM; active = over 0.2 and 3.5 SD of the protein, either way, in both replicates (recomputed)
ibrutinib = compound: C=CC(=O)N1CCC[C@@H](n2nc(-c3ccc(Oc4ccccc4)cc3)c3c(N)ncnc32)C1 [ibrutinib]
Summary of the method: (§1)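 A 30 min treatment with 10 μM compound was applied to crude K562 extract at 1 mg/mL protein in PBS pH 7.4 with 1 mM MgCl2. Heating for 3 min spanned 48°C-58°C, after which aliquots were pooled, adjusted to 0.5% NP-40 at 4°C and spun at 21,000xg for 90 min. TMTpro 16plex LC-MS/MS of the supernatant, with channel sums equalised, gave values recorded as log-two fold change in thermal stability against solvent controls, from duplicates.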

[1] = compound: CC(=O)c1cnc2ccc(-c3cc(Cl)c(O)c(Cl)c3)nc2c1N[C@H]1CC[C@H](CN(C)C)CC1
Summary of the method: as §1

ralimetinib = compound: CC(C)(C)Cn1c(N)nc2ccc(-c3[nH]c(C(C)(C)C)nc3-c3ccc(F)cc3)nc21 [ralimetinib]
Summary of the method: as §1

[2] = compound: CC(C)(O)CC(=O)NCCn1ccc2ncnc(Nc3ccc(Oc4cccc(C(F)(F)F)c4)c(Cl)c3)c21
Summary of the method: as §1

[3] = compound: CC(C)C1=C2N=C(C=C(N2N=C1)NCC3=CC=CC=C3)NCCCCCCN
Summary of the method: as §1

[4] = compound: CC1=C(C(CC(=O)N1)C2=CC=C(C=C2)C(F)(F)F)C(=O)NC3=C(C=C4C(=C3)C=NN4)F
Summary of the method: as §1

[5] = compound: CC1=C(C2=C(C=C1)C(=O)C3=CC=CC=C3N2CCCN)C
Summary of the method: as §1

[6] = compound: CC1=C(C=C(C=C1)NC(=O)C2=CC(=CC=C2)C(C)(C)C#N)NC3=CC4=C(C=C3)N=CN(C4=O)C
Summary of the method: as §1

[7] = compound: CC1=C(C=C(C=C1)NC(=O)C2=CC(=CC=C2)N(C)C)NC(=O)C3=CC=C(C=C3)O
Summary of the method: as §1

[8] = compound: CC1=CC=C(C=C1)SC2=C3C=C(SC3=CN=C2)C(=O)N
Summary of the method: as §1

vemurafenib = compound: CCCS(=O)(=O)Nc1ccc(F)c(C(=O)c2c[nH]c3ncc(-c4ccc(Cl)cc4)cc23)c1F [vemurafenib]
Summary of the method: as §1

[9] = compound: CCCS(=O)(=O)Nc1ccc(F)c(C(=O)c2c[nH]c3ncc(Cl)cc23)c1F
Summary of the method: as §1

barasertib = compound: CCN(CCCOc1ccc2c(Nc3cc(CC(=O)Nc4cccc(F)c4)[nH]n3)ncnc2c1)CCOP(=O)(O)O [barasertib]
Summary of the method: as §1

[10] = compound: CC[C@@H]1C(=O)N(C)c2cnc(Nc3ccc(C(=O)NC4CCN(C)CC4)cc3OC)nc2N1C1CCCC1
Summary of the method: as §1

volasertib = compound: CC[C@@H]1C(=O)N(C)c2cnc(Nc3ccc(C(=O)N[C@H]4CC[C@H](N5CCN(CC6CC6)CC5)CC4)cc3OC)nc2N1C(C)C [volasertib]
Summary of the method: as §1

[11] = compound: CCn1c(C(=O)N(C2CC2)C2CC2)cc2c3c(ncn3C)c(Nc3cc(C)n(C)n3)nc21
Summary of the method: as §1

[12] = compound: CCn1cc(-c2ccnc3[nH]c(-c4cccc(CN(C)C)c4)cc23)c(-c2ccc(NC(=O)N(C)C)cc2)n1
Summary of the method: as §1

[13] = compound: CN1CCC(CNc2ccc3ncc(-c4cccc(OC(F)(F)F)c4)n3n2)CC1
Summary of the method: as §1

saracatinib = compound: CN1CCN(CCOc2cc(OC3CCOCC3)c3c(Nc4c(Cl)ccc5c4OCO5)ncnc3c2)CC1 [saracatinib]
Summary of the method: as §1

sotrastaurin = compound: CN1CCN(c2nc(C3=C(c4c[nH]c5ccccc45)C(=O)NC3=O)c3ccccc3n2)CC1 [sotrastaurin]
Summary of the method: as §1

Chain of UniProt Q9UPR3 (Q9UPR3 whole entry, looked up): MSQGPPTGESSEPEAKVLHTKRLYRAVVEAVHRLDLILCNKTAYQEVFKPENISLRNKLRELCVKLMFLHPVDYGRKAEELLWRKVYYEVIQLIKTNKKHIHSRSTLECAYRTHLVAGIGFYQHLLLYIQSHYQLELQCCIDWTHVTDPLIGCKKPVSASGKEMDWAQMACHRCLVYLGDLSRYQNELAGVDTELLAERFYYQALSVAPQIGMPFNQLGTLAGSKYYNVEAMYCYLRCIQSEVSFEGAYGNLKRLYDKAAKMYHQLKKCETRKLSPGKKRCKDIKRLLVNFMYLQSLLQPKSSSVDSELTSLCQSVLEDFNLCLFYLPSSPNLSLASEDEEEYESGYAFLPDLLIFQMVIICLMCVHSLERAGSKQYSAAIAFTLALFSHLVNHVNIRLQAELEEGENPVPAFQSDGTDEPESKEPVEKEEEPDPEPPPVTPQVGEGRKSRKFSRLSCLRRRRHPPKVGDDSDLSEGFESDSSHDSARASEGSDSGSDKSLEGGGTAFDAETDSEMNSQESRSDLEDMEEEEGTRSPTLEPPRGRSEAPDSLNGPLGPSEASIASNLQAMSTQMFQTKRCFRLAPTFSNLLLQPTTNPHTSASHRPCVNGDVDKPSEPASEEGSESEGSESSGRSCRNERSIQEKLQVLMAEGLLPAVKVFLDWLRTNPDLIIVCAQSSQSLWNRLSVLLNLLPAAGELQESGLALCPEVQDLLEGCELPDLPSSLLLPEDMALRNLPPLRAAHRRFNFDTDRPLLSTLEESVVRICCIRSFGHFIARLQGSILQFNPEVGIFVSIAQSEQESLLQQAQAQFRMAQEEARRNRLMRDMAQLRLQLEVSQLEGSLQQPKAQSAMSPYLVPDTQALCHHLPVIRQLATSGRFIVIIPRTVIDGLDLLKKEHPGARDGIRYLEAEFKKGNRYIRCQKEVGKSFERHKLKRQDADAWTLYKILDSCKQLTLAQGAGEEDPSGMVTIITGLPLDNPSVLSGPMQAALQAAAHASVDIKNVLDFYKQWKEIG
Chain of UniProt O60225 (O60225 whole entry, looked up): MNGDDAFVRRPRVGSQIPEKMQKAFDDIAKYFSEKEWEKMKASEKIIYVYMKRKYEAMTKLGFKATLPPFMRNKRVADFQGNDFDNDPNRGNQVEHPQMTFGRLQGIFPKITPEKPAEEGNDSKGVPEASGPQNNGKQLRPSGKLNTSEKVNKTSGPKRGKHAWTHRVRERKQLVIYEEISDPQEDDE
Chain of UniProt Q9NYA1 (Q9NYA1 whole entry, looked up): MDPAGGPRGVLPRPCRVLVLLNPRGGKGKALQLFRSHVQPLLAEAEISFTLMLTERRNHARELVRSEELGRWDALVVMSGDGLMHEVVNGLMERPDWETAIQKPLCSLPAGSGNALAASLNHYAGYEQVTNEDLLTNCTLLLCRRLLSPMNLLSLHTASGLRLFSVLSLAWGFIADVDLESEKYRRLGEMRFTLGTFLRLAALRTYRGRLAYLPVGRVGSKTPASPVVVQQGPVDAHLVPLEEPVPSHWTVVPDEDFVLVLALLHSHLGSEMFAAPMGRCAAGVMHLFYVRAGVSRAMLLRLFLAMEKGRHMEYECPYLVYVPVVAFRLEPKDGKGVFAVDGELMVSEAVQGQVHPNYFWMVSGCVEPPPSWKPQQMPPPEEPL
Chain of UniProt P41440 (P41440 whole entry, looked up): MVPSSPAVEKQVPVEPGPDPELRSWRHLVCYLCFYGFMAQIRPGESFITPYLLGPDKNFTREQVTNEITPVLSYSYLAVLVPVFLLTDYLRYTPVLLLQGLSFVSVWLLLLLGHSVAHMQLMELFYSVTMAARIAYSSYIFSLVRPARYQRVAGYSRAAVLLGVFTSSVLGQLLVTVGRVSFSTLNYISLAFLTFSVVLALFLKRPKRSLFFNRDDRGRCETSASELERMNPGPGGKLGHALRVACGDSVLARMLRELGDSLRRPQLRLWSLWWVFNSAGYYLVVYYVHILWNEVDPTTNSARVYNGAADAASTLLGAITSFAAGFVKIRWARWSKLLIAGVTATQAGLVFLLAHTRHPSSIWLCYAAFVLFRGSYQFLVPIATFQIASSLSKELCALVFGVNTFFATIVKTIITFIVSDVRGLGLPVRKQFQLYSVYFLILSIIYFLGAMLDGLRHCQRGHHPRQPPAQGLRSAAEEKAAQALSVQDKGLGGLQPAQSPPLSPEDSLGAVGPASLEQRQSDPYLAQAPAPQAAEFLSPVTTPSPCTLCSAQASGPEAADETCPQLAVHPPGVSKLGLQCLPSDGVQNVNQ
Chain of UniProt Q9H668 (Q9H668 whole entry, looked up): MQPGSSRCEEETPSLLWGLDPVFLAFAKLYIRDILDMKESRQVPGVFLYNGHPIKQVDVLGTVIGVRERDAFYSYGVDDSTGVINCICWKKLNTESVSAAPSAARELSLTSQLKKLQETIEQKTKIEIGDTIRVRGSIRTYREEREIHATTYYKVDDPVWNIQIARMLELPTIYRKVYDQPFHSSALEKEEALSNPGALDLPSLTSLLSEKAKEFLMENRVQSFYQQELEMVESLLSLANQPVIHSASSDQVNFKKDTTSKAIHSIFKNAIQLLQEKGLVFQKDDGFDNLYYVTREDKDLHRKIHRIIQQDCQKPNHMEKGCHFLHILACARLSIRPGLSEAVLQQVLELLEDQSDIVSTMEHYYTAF
Chain of UniProt Q99961 (Q99961 whole entry, looked up): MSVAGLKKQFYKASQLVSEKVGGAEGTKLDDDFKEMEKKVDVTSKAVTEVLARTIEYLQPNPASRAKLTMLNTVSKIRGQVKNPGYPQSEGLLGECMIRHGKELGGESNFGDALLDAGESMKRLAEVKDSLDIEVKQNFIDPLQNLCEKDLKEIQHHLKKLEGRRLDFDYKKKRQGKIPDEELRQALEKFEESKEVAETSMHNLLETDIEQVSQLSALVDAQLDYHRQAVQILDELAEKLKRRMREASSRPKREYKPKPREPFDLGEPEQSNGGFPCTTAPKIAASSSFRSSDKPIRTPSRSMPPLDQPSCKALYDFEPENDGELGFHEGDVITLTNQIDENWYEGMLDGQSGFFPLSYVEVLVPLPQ
Chain of UniProt Q9H7B4 (Q9H7B4 whole entry, looked up): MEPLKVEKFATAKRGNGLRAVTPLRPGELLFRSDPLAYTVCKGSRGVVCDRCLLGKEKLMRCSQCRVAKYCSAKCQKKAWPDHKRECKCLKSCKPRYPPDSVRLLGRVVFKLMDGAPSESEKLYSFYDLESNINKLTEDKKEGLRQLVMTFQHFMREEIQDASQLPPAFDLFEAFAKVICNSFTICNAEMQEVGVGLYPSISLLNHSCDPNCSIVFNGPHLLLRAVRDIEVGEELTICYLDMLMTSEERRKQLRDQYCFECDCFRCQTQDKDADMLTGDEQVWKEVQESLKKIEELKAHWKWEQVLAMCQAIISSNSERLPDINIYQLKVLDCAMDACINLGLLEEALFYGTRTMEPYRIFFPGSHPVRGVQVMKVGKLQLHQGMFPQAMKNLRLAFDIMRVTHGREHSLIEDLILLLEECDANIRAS
Chain of UniProt Q7L8J4 (Q7L8J4 whole entry, looked up): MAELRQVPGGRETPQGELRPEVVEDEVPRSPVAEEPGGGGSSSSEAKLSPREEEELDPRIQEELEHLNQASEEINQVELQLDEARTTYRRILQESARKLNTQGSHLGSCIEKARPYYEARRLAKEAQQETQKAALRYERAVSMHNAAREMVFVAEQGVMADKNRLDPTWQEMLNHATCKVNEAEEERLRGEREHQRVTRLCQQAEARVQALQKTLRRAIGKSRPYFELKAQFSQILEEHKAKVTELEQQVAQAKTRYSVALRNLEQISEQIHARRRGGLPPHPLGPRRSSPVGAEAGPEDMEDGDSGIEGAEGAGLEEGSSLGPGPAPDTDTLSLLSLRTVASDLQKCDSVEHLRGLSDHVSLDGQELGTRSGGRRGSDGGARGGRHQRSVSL
Chain of UniProt P10124 (P10124 whole entry, looked up): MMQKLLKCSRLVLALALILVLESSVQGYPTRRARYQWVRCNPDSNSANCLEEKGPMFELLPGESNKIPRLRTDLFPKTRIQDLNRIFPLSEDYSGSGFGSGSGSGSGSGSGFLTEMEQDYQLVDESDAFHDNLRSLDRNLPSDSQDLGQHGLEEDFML
Chain of UniProt O95149 (O95149 whole entry, looked up): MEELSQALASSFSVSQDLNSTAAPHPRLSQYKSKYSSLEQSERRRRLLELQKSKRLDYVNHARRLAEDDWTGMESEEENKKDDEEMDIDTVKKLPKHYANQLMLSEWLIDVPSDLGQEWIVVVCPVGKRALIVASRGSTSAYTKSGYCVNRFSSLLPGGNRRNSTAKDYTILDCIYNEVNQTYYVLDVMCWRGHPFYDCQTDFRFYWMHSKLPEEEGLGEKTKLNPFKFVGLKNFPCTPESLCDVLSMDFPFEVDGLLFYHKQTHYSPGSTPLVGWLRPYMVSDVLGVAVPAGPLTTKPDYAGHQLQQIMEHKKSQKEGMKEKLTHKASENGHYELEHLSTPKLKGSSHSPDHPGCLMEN
Chain of UniProt Q8TCT8 (Q8TCT8 whole entry, looked up): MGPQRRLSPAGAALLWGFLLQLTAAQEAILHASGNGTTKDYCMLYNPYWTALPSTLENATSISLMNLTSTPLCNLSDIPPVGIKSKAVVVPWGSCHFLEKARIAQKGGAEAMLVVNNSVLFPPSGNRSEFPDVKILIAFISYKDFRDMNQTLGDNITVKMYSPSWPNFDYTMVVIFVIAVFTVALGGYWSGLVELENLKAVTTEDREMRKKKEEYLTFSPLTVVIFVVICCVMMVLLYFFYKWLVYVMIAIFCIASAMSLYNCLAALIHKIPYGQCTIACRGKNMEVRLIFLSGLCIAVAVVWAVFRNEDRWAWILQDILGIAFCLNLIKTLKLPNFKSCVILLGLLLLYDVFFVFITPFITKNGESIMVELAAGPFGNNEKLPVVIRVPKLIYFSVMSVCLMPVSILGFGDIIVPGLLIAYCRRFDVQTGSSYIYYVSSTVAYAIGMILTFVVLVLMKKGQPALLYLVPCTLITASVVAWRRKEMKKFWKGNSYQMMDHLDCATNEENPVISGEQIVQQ

Target	log2 fold change (ibrutinib)	log2 fold change [1]	log2 fold change (ralimetinib)	log2 fold change [2]	log2 fold change [3]	log2 fold change [4]	log2 fold change [5]	log2 fold change [6]	log2 fold change [7]	log2 fold change [8]	log2 fold change (vemurafenib)	log2 fold change [9]	log2 fold change (barasertib)	log2 fold change [10]	log2 fold change (volasertib)	log2 fold change [11]	log2 fold change [12]	log2 fold change [13]	log2 fold change (saracatinib)	log2 fold change (sotrastaurin)
SPHK1 isoform 2 (UniProt Q9NYA1)	-0.088	0.029	0.124	0.061	0.021	0.041	0.041	-0.276 (active)	-0.061	-0.036	-0.009	0.034	0.008	-0.051	-0.022	0.171	-0.003	0.056	0.086	0.029
STN1 (UniProt Q9H668)	0.133	-0.187	0.151	-0.071	-0.056	0.106	–	-0.016	0.051	0.035	0.047	-0.389	0.114	-0.071	-0.068	-0.016	-0.179	0.31	–	-0.025
SH3GL1 (UniProt Q99961)	-0.004	0	0.031	0.006	-0.015	-0.03	0.017	0.025	0.006	-0.012	-0.002	-0.01	-0.019	0.044	-0.004	0.018	0.044	-0.022	0.011	-0.03
SMG5 (UniProt Q9UPR3)	-0.041	0.048	0.021	-0.032	-0.037	0.071	0.015	-0.117	0.057	0.024	0.009	0.048	0.047	0.029	-0.006	0.068	0.038	-0.004	0.05	-0.024
SULT1A1 (UniProt P50225)	0.02	-0.027	0.028	-0.03	0.03	-0.009	-0.06	0.022	0.047	0.006	0.014	0.004	-0.017	0.032	-0.046	-0.016	0.014	-0.009	0.037	-0.009
SSX5 isoform 2 (UniProt O60225)	-0.081	0.028	0	0.032	-0.261	-0.089	–	–	-0.018	-0.003	0.143	0.062	-0.065	-0.188	0.013	0.031	-0.926 (active)	0.049	–	–
STK4 (UniProt Q13043)	0.056	0.324	-0.006	0.007	0.004	-0.023	-0.015	-0.036	0.024	-0.07	0.058	0.047	0.029	0.002	-0.046	0.023	-0.019	0.168	0.029	0.199
SNUPN (UniProt O95149)	-0.072	0.001	-0.008	-0.068	-0.116	-0.065	–	0.001	-0.036	0.027	-0.008	0.007	0.06	-0.082	0.04	0.051	-0.024	-0.036	–	0.028
SH3BP5L (UniProt Q7L8J4)	0.007	0.013	-0.024	-0.035	0.032	0.009	-0.02	0.021	-0.017	-0.045	0.078	0.02	-0.029	0.011	0.013	-0.011	-0.014	0.072	0.05	0
SPPL2A (UniProt Q8TCT8)	-0.081	0.154	-0.152	-0.219	0.004	–	–	0.138	0.091	-0.008	0.312	0.023	0.077	-0.016	0.011	-0.062	-0.196	0.202	–	-0.029
SLC19A1 (UniProt P41440)	0.049	0.013	-0.004	-0.054	-0.019	0.019	-0.044	0.009	0.004	-0.003	0.028	-0.005	0.059	0.014	0.047	-0.036	-0.203	0.165	0.019	0.025
SRGN (UniProt P10124)	0.109	0.084	0.001	-0.159	-0.018	–	-0.079	0.104	-0.064	-0.064	0.177	0.093	-0.033	0.059	-0.086	-0.005	-0.022	0.101	0.043	0.069
SMYD3 (UniProt Q9H7B4)	-0.009	-0.002	0.032	-0.012	0.034	-0.037	-0.028	0.038	0.036	-0.027	0.036	0.013	0.017	-0.137	-0.051	-0.02	–	–	0.045	-0.005
